Shiga inhibitor: Shiga toxin inhibition; actives 9.2% (n = 290,000); inhibition, % at 38.7 µM; Vero cells, Shiga toxin protein synthesis inhibition reporter; in the data active means inhibition mostly above about 28%, no sharp cut-off; inactive means mostly below about 43%; further: 0% is about no effect
Cycloheximide cs: counter-screen hit for Shiga toxin inhibitors, cycloheximide | cell reporter, cycloheximide protein synthesis inhibition counterscreen | max response, % | actives 12% (n = 300,000); in the data active means max response mostly above about 13%, no sharp cut-off; inactive means mostly below about 14%; further: read at 38.3 µM for the half of the compounds with a filed dose; 0% is about no effect
LmPK inh: inhibitors of Leishmania mexicana pyruvate kinase; Q27686; purified LmPK, Kinase-Glo ATP luminescence, 1 h; Potency, µM (doses to about 57.5 µM), inactives show at the top dose activity change, negative = inhibition, most hits filed as inhibitors; actives 0.37% (n = 290,000); AID 1721; further: potency means the concentration at half of the fitted maximal effect; on the % scale 0 is the no-effect control and ±100 the full control effect
Target sequence (Q27686 whole entry, looked up): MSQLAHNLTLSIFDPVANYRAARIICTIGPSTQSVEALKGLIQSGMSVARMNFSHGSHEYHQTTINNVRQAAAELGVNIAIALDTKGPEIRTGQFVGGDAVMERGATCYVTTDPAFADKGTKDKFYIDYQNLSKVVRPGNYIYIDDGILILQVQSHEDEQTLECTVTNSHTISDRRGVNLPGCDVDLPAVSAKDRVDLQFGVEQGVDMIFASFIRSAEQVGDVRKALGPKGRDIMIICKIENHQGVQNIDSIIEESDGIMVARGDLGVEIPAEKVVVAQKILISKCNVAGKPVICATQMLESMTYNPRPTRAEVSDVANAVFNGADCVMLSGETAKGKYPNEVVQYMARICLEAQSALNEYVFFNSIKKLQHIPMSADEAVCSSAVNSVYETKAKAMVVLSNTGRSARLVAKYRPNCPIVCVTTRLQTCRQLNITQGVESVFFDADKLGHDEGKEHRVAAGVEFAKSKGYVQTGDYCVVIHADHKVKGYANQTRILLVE
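Kinase-Glo luminescence read after 1 h RT reaction of 0.1 nM LmPK with 0.5 mM PEP and 0.1 mM ADP. Activity scaled between uninhibited and enzyme-free controls.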
Pf growth 48h: inhibits P. falciparum growth in the first generation, 48 h. P. falciparum luciferase growth in erythrocytes, 48 h. AID 504832. Potency, µM (highest dose often 28.7 µM), for inactives: top-dose activity change, negative = inhibition, actives largely listed as inhibitors. actives 5.9% (n = 310,000); further: potency means the concentration at half of the fitted maximal effect; on the % scale 0 is the no-effect control and ±100 the full control effect
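Luminescence readout; reporter = integrated firefly luciferase in P. falciparum. RBC culture at 2% hematocrit, 0.1% parasitemia final, 37 C/5% CO2; decreased signal taken as growth inhibition.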
Pf growth 96h: inhibits malaria parasite growth, 96 h; P. falciparum luciferase reporter growth, 96 h; Potency, µM (doses to about 28.7 µM), without a hit: top-dose activity change, negative = inhibition, actives largely listed as inhibitors; actives 6.9% (n = 320,000); further: potency means the concentration at half of the fitted maximal effect; on the % scale 0 is the no-effect control and ±100 the full control effect
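Two-generation exposure (96 h) targets delayed-death phenotype. Reporter parasites carrying integrated firefly luciferase, in red cells at 2% hematocrit and 0.05% parasitemia final, kept at 37 C, 5% CO2; luminescence loss indicates inhibition.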
The depositor's hits bear a star; i = inactive; ? = inconclusive; . = not tested or not shown; + = active, no number; [ ] = another dose, or the depositor's remark. In the library only some 22% were active in any assay of this set; here they are far more common. Unless noted, the call rests on the fitted dose curve; in most records, active means well fitted inhibition curve with a large enough effect; inconclusive means small, poorly fitted or top-dose-only effect, or another doubt; inactive means no such curve, though single readings can be large or run the other way.

SMILES | Shiga inhibitor | Cycloheximide cs | LmPK inh | Pf growth 48h | Pf growth 96h
O=C(NCc1ccc(N2CCCC2=O)cc1)c1cc(COc2c(F)cccc2F)on1 | 12.6 | 22.4 | 0.1% | -14.9% | ?
C=CCn1c(C)cc(C(=O)COc2ncnc3sccc23)c1C | 119.5 | 39.8* | -2.7% | 131.5% | -26.3%
Oc1ccc(CNc2cccc(F)c2F)c2cccnc12 | . | . | . | 10.4µM* | ?
CC(=O)N1CCN(C(=O)c2cc(S(=O)(=O)N3CCN(c4ccccc4)CC3)ccc2Cl)CC1 | . | . | . | -15.8% | 56.2%
COC(=O)c1ccccc1NC(=O)c1ccc2c(c1)OCCCO2 | 30.1 | 22.5* | -5.9% | -61.2% | ?
Cc1cc(Nc2ccc(C)c(C)c2)n2nc(C)nc2n1 | 13.7 | -3.3 | 2.5% | 0.738µM* | ?
COc1ccc2c(=O)c3ccccc3oc2c1 | 42.4* | 33.0* | -11.3% | 115.4% | 93.9%
c1ccc2c(c1)nnn2-c1ncnc2sc3c(c12)CCCC3 | 28.0 | 14.4* | -1.8% | 0.0% | 3.29µM*
O=C(O)C1CCC(=O)N1Cc1ccccc1Cl (configuration not stated) | -4.0 | -3.1 | 1.0% | 1.5% | 10.4µM*
CC(C)C(NC(=O)COc1ccc2ccccc2c1)C(=O)N/N=C/C=C/c1ccccc1 (configuration not stated) | -7.0 | -1.7 | 3.7% | . | 29.4%
Cc1ccc(NC(=O)C2COc3ccccc3O2)c(C)c1 (configuration not stated) | . | 22.6* | 0.9% | 37.1% | 1.9%
COC(=O)c1cc(Cl)c(NC(=O)c2ccc(C(C)(C)C)cc2)cc1OC | 44.1* | 26.4* | 1.9% | 13.9% | 43.8%
COc1ccc(OCC(=O)Nc2ccc3c(c2)nc(CCNC(C)=O)n3C)cc1 | -21.1 | -0.8 | 4.4% | -25.1% | ?
CCN1CCN(CCCN(Cc2ccco2)C(=S)Nc2ccccc2Cl)CC1 | -6.3 | -7.4 | -17.8% | 33.7% | 1.85µM*
NC(=O)c1cc(S(=O)(=O)N2CCN(c3ccc([N+](=O)[O-])cc3)CC2)cs1 | 13.2 | -9.3 | -5.7% | ? | 3.9%
O=C(Cc1ccccc1[N+](=O)[O-])OCN1C(=O)c2ccccc2C1=O | 29.9 | 17.8* | -8.9% | 1.7% | 12.1%
O=C(c1ccco1)N1CCN(Cc2ccc(F)cc2Cl)CC1 | . | 49.9* | 0.2% | ? | 0.0%
CCCn1c(-c2ccc(OC)cc2)nc2c(=O)n(C)c(=O)[nH]c21 | -17.6 | -6.8 | -3.4% | 5.3% | .
CCOC(=O)C(NCc1ccccc1OC)(NC(=O)CC)C(F)(F)F (configuration not stated) | 15.5 | -1.5 | -0.2% | 42.6% | 102.7%
CCC(c1nnnn1Cc1ccc2c(c1)OCO2)N1CCN(c2ccc(F)cc2)CC1 (configuration not stated) | -4.3 | -2.4 | 19.8% | . | .
COc1ccc(-c2nc3c(c(SCC(=O)Nc4cccc(O)c4)n2)Cc2c(CO)cnc(C)c2O3)cc1 | -1.5 | 8.1 | 3.3% | 9.28µM* | 3.6%
O=C(CC1SC(=O)N(c2ccccc2)C1=O)Nc1ccc(Br)cc1 (configuration not stated) | 50.9* | 23.9* | -6.3% | -14.5% | 38.0%
O=C(NNC(=O)c1ccc(O)cc1O)c1ccc(Cl)cc1 | 43.1 | 7.3 | 4.0% | 86.1% | ?
Cc1ccc(NC(=O)CNC(=O)C2CCCCC2)nc1 | . | . | . | 12.9% | 10.0%
O=C(Nc1ccc(-c2noc(COc3ccccc3Cl)n2)cc1)c1ccco1 | + | 41.5* | -19.8% | ? | 223.2%
SMILES | Shiga inhibitor | Cycloheximide cs | LmPK inh | Pf growth 48h | Pf growth 96h
C/C=C(\C)CN1CCC(Oc2ccc(C(=O)NCc3ccccn3)cc2)CC1 | -6.1 | 10.2 | -5.5% | -10.4% | -26.0%
COc1ccccc1-c1nn(-c2ccccc2)cc1C(=O)NCC(c1ccco1)N1CCCC1 (configuration not stated) | . | . | . | ? | 14.7µM*
Cc1ccc(CSCc2ccc(C(=O)NC3CC3)o2)cc1 | 29.5 | 18.4 | 4.2% | 1.17µM* | ?
Cc1cc(Nc2cccc(F)c2)n2nc(C)nc2n1 | -4.3 | 0.2 | -0.4% | ? | 9.28µM*
COc1cc(SC)ccc1C(=O)Nc1ccc(Br)cn1 | 76.1* | 30.6* | ? | -44.9% | 289.9%
O=C(COC(=O)c1ccccc1Nc1ccccc1)Nc1ccccc1 | 2.8 | 0.5 | -1.7% | -5.3% | 11.8%
O=C(O)c1cc(N/N=C/c2cccnc2)ccc1Cl | 133.2* | 62.9* | 0.5% | 158.7% | 305.1%
Cn1cccc1/C=C(/C#N)c1ccc(F)cc1 | 37.5 | 26.4* | 0.1% | 25.0% | 46.2%
CCCCn1c(-c2ccc(OC)cc2)nc2c(=O)n(C)c(=O)[nH]c21 | 6.2 | -5.7 | 3.3% | -11.9%[0.00184 µM] | 1.65µM*
COC(=O)c1cc(C(=O)c2ccc(Cl)cc2Cl)cn1C | 26.5 | 10.8 | -0.7% | 4.65µM* | 5.22µM*
COc1ccc(NC(=O)COC(=O)CNS(=O)(=O)c2ccc(C)cc2)c(OC)c1 | -8.9 | 1.7 | 2.4% | 9.2% | 50.4%
CCOc1ccc(-c2cnc3ccccc3n2)cc1 | 95.9* | 39.6* | ? | 66.5% | i
c1ccc2c(c1)OC(CCCN1CCCCC1)c1ccccc1S2 (configuration not stated) | -7.8 | -4.8 | 5.0% | 13.1µM* | 10.4µM*
COc1cc(C(=O)O[C@H]2C/C(C)=C/CC[C@@]3(C)O[C@@H]3[C@H](O)[C@@H]2C(C)C)cc(OC)c1OC | 2.0 | -2.8 | -1.0% | ? | ?
Cc1ccc(-n2[nH]c(C)c(C=Nc3cc(C)ccn3)c2=O)cc1 | -3.0 | 8.0 | -19.6% | 35.0% | 7.38µM*
CCN(CC(=O)N1CCCC1)S(=O)(=O)c1cc(C)ccc1OC | -4.7 | 0.5 | -3.6% | -7.1% | 0.0%
c1ccc(SCCOCCN2CCOCC2)cc1 | 25.1 | 14.8* | -0.9% | -9.9% | -14.7%
CCOC(=O)CNC1CC(=O)N(c2ccc(Br)cc2)C1=O (configuration not stated) | 5.3 | -1.5 | -11.6% | ? | 1.6%
COc1cc(C(=S)N2CCOCC2)ccc1OC(=O)c1ccc(Br)cc1 | 4.7 | -0.9 | 0.3% | 12.9% | 5.22µM*
CNC(=O)c1cc2ccccc2o1 | 2.6 | 0.6 | -0.5% | -6.5% | -1.6%
O=c1c(Cc2ccc(Cl)cc2)c(O)ccn1Cc1cccs1 | -22.6 | 1.1 | -2.5% | -6.7% | 0.8%
